Results filed as inconclusive are left out. Activity calls are given as the source filed them. Calls come from the whole dose curve; as a rule, active = well fitted inhibition curve with a large enough effect; inconclusive = small, poorly fitted or top-dose-only effect; inactive = flat fitted curve, though single readings scatter.

Common to all, as to test: qHTS profiling for inhibitors of Plasmodium falciparum proliferation (AID 504749); note: nearly all actives have a fitted effect of over 60% in size
Holding throughout (details): P. falciparum in erythrocytes, SYBR Green DNA, 72 h; series mostly up to 28.7 µM
A general note: Quantitative high-throughput screening tests each substance at several concentrations.

The test system of one assay is CP238. An outline of the steps:
(§1)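 In a 72 h erythrocytic culture (37 C, humidified, 5% CO2) at 2.5% hematocrit and 0.3% starting parasitemia, compounds were tested; SYBR Green I in detergent lysis buffer stained parasite DNA overnight.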

The test system of a further assay is CP247. An outline of the steps: as §1
In a further assay the test system is CP250. An outline of the steps:
as §1

The next assay deals with CP252. An outline of the steps: as §1
The next assay relates to CP256. The method in brief: as §1
The test system of another assay is CP260. The method in brief:
as §1

A further assay relates to CP262. An outline of the steps: as §1
For a further assay, the system named is CP265. An outline of the steps:
as §1

The next assay has as its system CP266. An outline of the steps: as §1
For a further assay, the system named is CP268. The method in brief: as §1
For the next assay, the system named is CP269. The method in brief: as §1
The next assay has as its system CP286. The method in brief: as §1
A further assay relates to CP291. The method in brief: as §1
Another assay deals with CP297. An outline of the steps:
as §1

A further assay has as its system CP305. The method in brief: as §1
In a further assay the test system is CP315. The method in brief:
as §1

For a further assay, the system named is CP325. The method in brief: as §1
The subject of another assay is CP329. The method in brief: as §1
A further assay has as its system CP335. The method in brief: as §1
The test system of the next assay is DFO2036. An outline of the steps: as §1
Potency is the fitted concentration of half-maximal effect.

For the compound `O=C1OC(OC(=O)c2cccnc2Nc2cccc(C(F)(F)F)c2)c2ccccc21` (configuration not stated), the Potency entry in the assay on CP238, with CP247, with CP250, with CP252, in the assay with CP256 and with CP260 was “inactive” in each case. Further, the Potency result in the assay on CP262, in the assay on CP265, in the assay with CP266, with CP268, with CP269 and in the assay with CP286 was “inactive” in each case. Besides, the Potency entry in the assay with CP291, in the assay on CP297, with CP305, in the assay on CP315, with CP325 and in the assay on CP329 was “inactive” each time. The Potency result in the assay on CP335 and in the assay with DFO2036 was “inactive” in each case.

Turning to `COc1ccc(Cl)cc1C(=O)NCCc1ccc(S(=O)(=O)NC(=O)NC2CCCCC2)cc1`, the Potency entry in the assay on CP238, in the assay with CP247, in the assay with CP250, with CP252, in the assay with CP256 and with CP260 was “inactive” each time. For the same compound, the Potency entry with CP262, with CP265, in the assay on CP266, with CP268, in the assay with CP269 and in the assay on CP286 was “inactive” each time. In addition, the Potency result in the assay on CP291, in the assay on CP297, with CP305, in the assay on CP315, in the assay with CP325 and in the assay on CP329 was “inactive” in each case. In addition, the Potency entry in the assay with CP335 and in the assay with DFO2036 was “inactive” in each case.

In the case of `CCCCC(CC)COC(=O)c1ccccc1O` (configuration not stated), the Potency entry with CP238, in the assay with CP247, with CP250, in the assay with CP252, in the assay on CP256 and in the assay on CP260 was “inactive” in each case. In addition, the Potency result in the assay with CP262, in the assay with CP265, in the assay with CP266, in the assay with CP268, in the assay with CP269 and in the assay on CP286 was “inactive” throughout. Further, the Potency entry in the assay with CP291, in the assay with CP297, in the assay with CP305, with CP315, in the assay with CP325 and in the assay with CP329 was “inactive” each time. Also, the Potency entry in the assay with CP335 and in the assay with DFO2036 was “inactive” throughout.

As for `CCCCOc1cc(C(=O)OCCN(CC)CC)ccc1N`, the Potency result in the assay on CP238, with CP247, in the assay on CP250, in the assay on CP252, with CP256 and in the assay on CP260 was “inactive” each time. The Potency entry with CP262, in the assay with CP265, in the assay with CP266, in the assay with CP268, with CP269 and with CP286 was “inactive” each time. Also, the Potency result in the assay on CP291, in the assay on CP297, in the assay with CP305, with CP315, in the assay on CP325 and in the assay with CP329 was “inactive” in each case. The Potency entry with CP335 and in the assay with DFO2036 was “inactive” throughout.

Consider `COc1cc2[nH]c(=O)[nH]c(=O)c2cc1OC`, for which the Potency result with CP238, in the assay on CP247, in the assay with CP250, in the assay on CP252, with CP256 and in the assay on CP260 was “inactive” in each case. Further, the Potency result in the assay with CP262, with CP265, in the assay with CP266, in the assay with CP268, in the assay with CP269 and in the assay with CP286 was “inactive” in each case. In addition, the Potency entry with CP291, with CP297, in the assay with CP305, in the assay with CP315, in the assay on CP325 and with CP329 was “inactive” each time. The Potency entry with CP335 and in the assay on DFO2036 was “inactive” in each case.

On to `CCOC(=O)[C@H](CCc1ccccc1)N[C@@H](C)C(=O)N1C(=O)N(C)C[C@H]1C(=O)O`, for which the Potency entry in the assay on CP238, with CP247, in the assay on CP250, in the assay on CP252, in the assay with CP256 and in the assay on CP260 was “inactive” throughout. The Potency entry with CP262, with CP265, with CP266, in the assay on CP268, in the assay on CP269 and in the assay on CP286 was “inactive” throughout. Further, the Potency entry with CP291, with CP297, in the assay on CP305, in the assay on CP315, in the assay with CP325 and in the assay with CP329 was “inactive” in each case. Moreover, the Potency entry in the assay with CP335 and with DFO2036 was “inactive” each time.

Turning to `[O-][n+]1cccc(CO)c1`, the Potency result with CP238, with CP247, in the assay with CP250, with CP252, in the assay with CP256 and in the assay on CP260 was “inactive” each time. Also, the Potency result in the assay with CP262, in the assay with CP265, in the assay on CP266, in the assay with CP268, with CP269 and with CP286 was “inactive” in each case. Besides, the Potency entry in the assay with CP291, in the assay on CP297, with CP305, in the assay with CP315, with CP325 and in the assay with CP329 was “inactive” in each case. The Potency entry in the assay on CP335 and in the assay on DFO2036 was “inactive” each time.

For the compound `Cc1cc(O)cc2c1O[C@](C)(CCC[C@H](C)CCC[C@H](C)CCCC(C)C)CC2`, the Potency entry in the assay with CP238, in the assay with CP247, in the assay on CP250, in the assay on CP252, in the assay with CP256 and with CP260 was “inactive” each time. Also, the Potency entry in the assay with CP262, in the assay on CP265, in the assay with CP266, in the assay on CP268, in the assay on CP269 and in the assay with CP286 was “inactive” each time. The Potency entry in the assay with CP291, in the assay with CP297, in the assay with CP305, with CP315, with CP325 and with CP329 was “inactive” throughout. Besides, the Potency entry in the assay on CP335 and with DFO2036 was “inactive” throughout.

Turning to `C#CCN(C)Cc1ccccc1`, the Potency result in the assay with CP238, with CP247, with CP250, in the assay on CP252, with CP256 and in the assay on CP260 was “inactive” throughout. Besides, the Potency result in the assay on CP262, in the assay on CP265, with CP268, in the assay with CP269, with CP286 and in the assay on CP291 was “inactive” each time. The Potency entry with CP305, in the assay on CP315, with CP325, in the assay with CP329, in the assay with CP335 and in the assay with DFO2036 was “inactive” in each case.

Consider `O=c1cc[nH]c(=S)[nH]1`, for which the Potency result in the assay on CP238, in the assay with CP247, in the assay with CP250, with CP252, in the assay with CP256 and with CP260 was “inactive” each time. The Potency entry with CP262, in the assay on CP265, in the assay on CP266, in the assay on CP268, with CP269 and in the assay with CP286 was “inactive” throughout. The Potency result with CP291, in the assay with CP305, in the assay with CP315, in the assay on CP325, in the assay on CP329 and with CP335 was “inactive” each time. In addition, the Potency result with DFO2036 was “inactive”.

Turning to `CC(O)CN(CCN(CC(C)O)CC(C)O)CC(C)O` (configuration not stated), the Potency entry in the assay with CP238, in the assay with CP247, in the assay on CP250, in the assay with CP252, with CP256 and with CP260 was “inactive” in each case. Besides, the Potency result with CP262, with CP265, in the assay on CP268, with CP269, with CP286 and in the assay on CP291 was “inactive” in each case. For the same compound, the Potency entry with CP297, with CP305, in the assay on CP315, in the assay on CP325, with CP329 and in the assay on CP335 was “inactive” in each case. Moreover, the Potency entry in the assay with DFO2036 was “inactive”.

As to `CCCCN1CCCC[C@H]1C(=O)Nc1c(C)cccc1C`, the Potency entry with CP238, with CP247, in the assay with CP250, in the assay on CP252, in the assay with CP256 and in the assay on CP260 was “inactive” in each case. Further, the Potency entry with CP262, with CP266, with CP268, with CP269, in the assay with CP286 and with CP297 was “inactive” each time. In addition, the Potency result in the assay with CP305, with CP315, in the assay with CP325, with CP329 and with DFO2036 was “inactive” each time.

As to `CC(C)(C)C(=O)NCCCC(=O)O`, the Potency result in the assay on CP238, with CP247, with CP250, in the assay on CP252, with CP256 and in the assay on CP262 was “inactive” each time. Also, the Potency result in the assay on CP265, with CP266, in the assay with CP268, in the assay with CP269, with CP286 and in the assay on CP297 was “inactive” each time. Also, the Potency result in the assay with CP305, with CP315, in the assay on CP325, in the assay on CP329, with CP335 and with DFO2036 was “inactive” throughout. Moreover, the Potency with CP291 was 12 µM (active).

The values are drawn from PubChem BioAssay (NCATS).
